Bioassay records deposited in PubChem BioAssay by National Center for Advancing Translational Sciences (NCATS).
Only some compounds are listed: those with a hit (about 10% of all), similar ones and a draw of the others.
Six1-Eya2 blk – inhibitors of human Six1/Eya2 interaction; 360,000 tested, 0.56% active; activity change, % (concentration not given with the values); AlphaScreen GST-Six1/His-Eya2 binding, biochemical; active compounds read low; AID 651725; Q15475+O00167; in the data active means activity change below about -65%; inconclusive means mostly about -30% to -63%; further: on the % scale 0 is the no-effect control and ±100 the full control effect
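AlphaScreen with GST-Six1 and His-Eya2 (5X mix: 250 nM and 500 nM), glutathione donor and nickel acceptor beads; buffer 50 mM Tris pH 8.0, 300 mM NaCl, 1 mM TCEP; 1 h at 37 C in the dark.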
HP1b binding inh – HP1-beta chromodomain-methylated histone interaction inhibition. P83916. 390,000 tested, 0.56% active. Potency, µM (top dose mostly 114 µM), inactives show at the top dose activity change, negative = inhibition, actives largely listed as inhibitors. AlphaScreen HP1-beta / biotin-H3K9me3 peptide binding; further: potency means the concentration at half of the fitted maximal effect; nearly all actives have a fitted effect of over 70% in size
Target sequence (P83916 whole entry, looked up): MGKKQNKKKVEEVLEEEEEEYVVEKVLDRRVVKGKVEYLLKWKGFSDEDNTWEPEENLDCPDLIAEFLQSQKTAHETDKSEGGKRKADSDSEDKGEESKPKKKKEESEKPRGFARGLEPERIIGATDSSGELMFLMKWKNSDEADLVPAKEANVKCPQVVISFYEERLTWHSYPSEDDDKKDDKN
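Compound inhibition of the preformed complex between 50 nM HP1-beta and 50 nM biotinylated H3K9me3 peptide was read by AlphaScreen. Buffer was PBS pH 7.4 with 0.01% Tween-20. Incubations ran 30 min at room temperature, with 10 ug/mL donor/acceptor beads.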
BAZ2B inh – inhibitors of human BAZ2B bromodomain | Q9UIF8 | AlphaScreen BAZ2B-H3K14Ac peptide displacement | Potency, µM (highest dose often 114 µM), inactives show top-dose activity change, negative = inhibition, actives largely listed as inhibitors | 360,000 tested, 4.4% active; further: potency means the concentration at half of the fitted maximal effect; on the % scale 0 is the no-effect control and ±100 the full control effect; nearly all actives have a fitted effect of over 60% in size
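Multi-concentration screen (max 110 uM) measuring displacement of acetylated histone H3 peptide from BAZ2B by AlphaScreen, using 50 nM protein, 50 nM peptide and 10 ug/mL streptavidin donor plus Ni-chelate acceptor beads.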
JMJD2A Tudor inh – blocks the human JMJD2A Tudor domain. AlphaScreen JMJD2A-Tudor / H3K4me3 peptide binding. 390,000 tested, 4.4% active. Potency, µM (top dose mostly 114 µM), for inactives: at the highest dose activity change, negative = inhibition, most hits filed as inhibitors; further: potency means the concentration at half of the fitted maximal effect; on the % scale 0 is the no-effect control and ±100 the full control effect; nearly all actives have a fitted effect of over 50% in size
G9a block – G9a (human) methyltransferase inhibition. Q96KQ7. G9a H3K9 monomethylation, AlphaScreen, 2 h. Potency, µM (top dose mostly 102 µM), for inactives: at the highest dose activity, negative = inhibition, most hits filed as inhibitors. 350,000 tested, 8.8% active; further: potency means the concentration at half of the fitted maximal effect; on the % scale 0 is the no-effect control and ±100 the full control effect; nearly all actives have a fitted effect of over 75% in size
Target sequence (Q96KQ7 913-1193 limits assumed): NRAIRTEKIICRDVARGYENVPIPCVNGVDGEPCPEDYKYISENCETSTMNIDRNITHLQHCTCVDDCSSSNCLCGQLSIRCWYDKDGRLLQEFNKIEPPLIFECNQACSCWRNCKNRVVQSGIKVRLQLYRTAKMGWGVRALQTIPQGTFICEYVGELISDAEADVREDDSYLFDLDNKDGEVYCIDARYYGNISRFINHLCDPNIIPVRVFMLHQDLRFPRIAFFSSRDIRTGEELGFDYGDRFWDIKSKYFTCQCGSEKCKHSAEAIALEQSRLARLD
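Enzyme 20 nM + cpd, 15 min RT; add b-H3K9 pep 500 nM / SAM 20 uM; 2 h RT; anti-H3K9me1 Ab 0.5 ug/mL + SA donor / anti-rabbit acceptor beads 20 ug/mL each, 10 min; AlphaScreen read.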
CtBP-E1A blk – inhibitors of CtBP/E1A interaction. AlphaScreen GST-E1A/His-CtBP binding, 1536-well; active compounds read low. activity change, % (concentration not given with the values). 340,000 tested, 0.49% active; in the data active means activity change below about -65%; inconclusive means mostly about -30% to -63%; further: on the % scale 0 is the no-effect control and ±100 the full control effect
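Homogeneous bead-based format: GST-tagged E1A captured on glutathione donor beads, His-tagged CtBP on nickel acceptor beads; compounds precede bead addition by 2 h at 37 °C.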
An asterisk follows results filed as active; [ ] = remark or other dose. Unless noted, the call rests on the fitted dose curve; in most records, active means well fitted inhibition curve with a large enough effect; inconclusive means small, poorly fitted or top-dose-only effect; inactive means no such curve, though single readings can be large or run the other way.

`O=C(O)c1ccc(N2C(=O)c3cccc4c(C(=O)O)ccc(c34)C2=O)cc1` gave Six1-Eya2 blk -24.9, HP1b binding inh 79.4µM*, BAZ2B inh 50.1µM*, JMJD2A Tudor inh 44.7µM*, G9a block 12.6µM* and CtBP-E1A blk 0.0.
`COc1ccc(CN(C(=O)Cc2c[nH]c3ccccc23)C(C(=O)NC2CCCCC2)c2ccc(C)o2)cc1` (stereo not drawn) gave Six1-Eya2 blk -3.6, HP1b binding inh -0.1%, BAZ2B inh -29.7%, JMJD2A Tudor inh inconclusive, G9a block inconclusive and CtBP-E1A blk -17.9.
`Cc1cccc(C)c1C(OCCN(C)C)C1CCCCC1` (stereo not drawn) gave Six1-Eya2 blk -6.6, HP1b binding inh inconclusive, BAZ2B inh inconclusive, JMJD2A Tudor inh 14.1µM*, G9a block 10µM* and CtBP-E1A blk -6.2.
Cc1ccc(/C=C2/NC(=O)N(Cc3ccccc3F)C2=O)o1 was read as Six1-Eya2 blk -4.1, HP1b binding inh -6.8%, BAZ2B inh 3.1%, JMJD2A Tudor inh inconclusive, G9a block 31.6µM* and CtBP-E1A blk -7.4.
N=c1ncn(CC(O)CO)c2nc(N3CCOCC3)[nH]c12 (stereo not drawn) was read as Six1-Eya2 blk -0.4, HP1b binding inh 37.6%, BAZ2B inh 16.1%, JMJD2A Tudor inh 5.0%, G9a block 9.0% and CtBP-E1A blk 0.3.
For CNC(=O)c1ccc(NC(=O)C2CCN(c3ncnc4sc(C)c(C)c34)CC2)cc1 the results were Six1-Eya2 blk -21.3, HP1b binding inh 16.9%, BAZ2B inh -8.5%, JMJD2A Tudor inh -11.0%, G9a block 38.5% and CtBP-E1A blk 1.2.
For C=CCNc1nc(-c2sc(NC(C)=O)nc2C)cs1 the results were Six1-Eya2 blk -4.8, HP1b binding inh 2.3%, BAZ2B inh -32.8%, JMJD2A Tudor inh -30.1%, G9a block 17.8µM* and CtBP-E1A blk -16.3.
For Cc1ccc(NC(=O)CN2C(=S)NC(C)(C)CC2C)cc1Cl (stereo not drawn) the results were Six1-Eya2 blk -11.6, HP1b binding inh 11.7%, BAZ2B inh -21.5%, JMJD2A Tudor inh -14.6%, G9a block 15.8µM* and CtBP-E1A blk -3.7.
Screening CCN1CCN(C(=O)CS(=O)Cc2nc(-c3cccc(C)c3)oc2C)CC1 (stereo not drawn) returned Six1-Eya2 blk 4.6, HP1b binding inh 45.3%, BAZ2B inh -5.4%, JMJD2A Tudor inh -16.8%, G9a block -3.3% and CtBP-E1A blk 5.5.
Screening COc1ccc(Br)c(C(=O)Nc2cc3c(cc2N2CCOCC2)n(C)c(=O)n3C)c1 returned HP1b binding inh 6.0%, BAZ2B inh 79.4µM*, JMJD2A Tudor inh -18.8% and G9a block -43.2%[59 µM].
For O=C(Cn1c(=O)n(-c2ccc(Cl)cc2)c(=O)c2c3c(sc21)CCCCC3)Nc1cccc(Cl)c1 the results were HP1b binding inh 29.2%, BAZ2B inh -1.1%, JMJD2A Tudor inh 5.5% and G9a block 10.8%[59 µM].
`C/C(=N\NC(=O)c1cc(-c2cccnc2)nc2ccccc12)c1ccc(O)cc1O` gave Six1-Eya2 blk -73.8*, HP1b binding inh 16.2%, BAZ2B inh -0.8%, JMJD2A Tudor inh -10.7%, G9a block 0.4%[59 µM] and CtBP-E1A blk -1.8.
For COc1ccc(C2=CC3=C(Br)C(=O)C(C)(OC(=O)c4cccs4)C(=O)C3=CO2)cc1 (stereo not drawn) the results were Six1-Eya2 blk -10.0, HP1b binding inh inconclusive, JMJD2A Tudor inh 28.2µM* and CtBP-E1A blk -6.3.
CCc1ccccc1NC(=O)C1(S(=O)(=O)c2ccc(C)cc2)CC1 was read as Six1-Eya2 blk 20.8, HP1b binding inh -1.1%, BAZ2B inh 7.6%, JMJD2A Tudor inh 11.2%, G9a block 42.7% and CtBP-E1A blk 6.8.
CCOC(=O)C1=C(COC(=O)CNC(=O)c2cc(OC)c(OC)c(OC)c2)NC(=O)NC1C (stereo not drawn) was read as Six1-Eya2 blk 8.1, HP1b binding inh 34.2%, BAZ2B inh -3.0%, JMJD2A Tudor inh 0.0%, G9a block -4.9% and CtBP-E1A blk 3.2.
`CCCN(CC(=O)Nc1ccccc1OC)Cc1c(O)ccc2ccccc12` gave Six1-Eya2 blk 9.8, HP1b binding inh inconclusive, BAZ2B inh inconclusive, JMJD2A Tudor inh 56.2µM*, G9a block 3.55µM* and CtBP-E1A blk -6.6.
`O=C(c1ccccc1-n1cccn1)N1CCc2c([nH]c3ccccc23)C1c1ccccn1` (stereo not drawn) gave Six1-Eya2 blk -9.1, HP1b binding inh -23.2%, BAZ2B inh inconclusive, JMJD2A Tudor inh inconclusive, G9a block inconclusive and CtBP-E1A blk -13.3.
Screening NNc1nc(Nc2ccc([N+](=O)[O-])cc2)nc(N2CCCCCC2)n1 returned Six1-Eya2 blk 0.5, HP1b binding inh 108.8%, BAZ2B inh 28.2µM* and JMJD2A Tudor inh 56.2µM*.
`CC(C)CN(CC(C)C)C(=O)c1cccc(S(=O)(=O)N2CCc3ccccc32)c1` gave Six1-Eya2 blk 1.8, HP1b binding inh -17.2%, BAZ2B inh -15.5%, JMJD2A Tudor inh 44.7µM*, G9a block 79.4µM* and CtBP-E1A blk 4.1.
For CC(=O)CSc1nc(-c2ccccc2)[nH]c1S(=O)(=O)c1ccc(C)cc1 the results were HP1b binding inh 38.1%, BAZ2B inh -20.4%, JMJD2A Tudor inh -9.3% and G9a block -6.5%[59 µM].
O=C(Nc1ccccc1)N1CC[C@@]2(CCCN(C(=O)c3ccco3)C2)C1 was read as G9a block 3.6%[12.7 µM].
COc1ccc(CN2CCN(C(=O)c3ccco3)CC2)cc1OC was read as Six1-Eya2 blk -0.9, HP1b binding inh 25.1µM*, BAZ2B inh 39.8µM*, JMJD2A Tudor inh -19.5%[11.4 µM] and G9a block 10µM*.
COc1cccc(C2/C(=C(/O)c3ccc4c(c3)CC(C)O4)C(=O)C(=O)N2CCCn2ccnc2)c1 (stereo not drawn) was read as Six1-Eya2 blk 5.8, HP1b binding inh 1.4%, BAZ2B inh -27.2%[57.1 µM], JMJD2A Tudor inh -16.6%, G9a block 50.1µM* and CtBP-E1A blk 0.0.
Screening CCc1c(C)sc2nc3c(C(=O)N4CCOCC4)cc(C(=O)c4ccccc4O)cn3c(=O)c12 returned Six1-Eya2 blk -8.0, HP1b binding inh 14.4%, BAZ2B inh inconclusive, JMJD2A Tudor inh inconclusive, G9a block -43.2% and CtBP-E1A blk -5.3.
For O=C(NNc1nc2c(F)cccc2s1)c1ccc(F)cc1 the results were Six1-Eya2 blk 0.0, HP1b binding inh 29.1%, BAZ2B inh -0.8%, JMJD2A Tudor inh -16.6%, G9a block -41.6% and CtBP-E1A blk -5.5.
For Nc1sc(-c2ccccc2)cc1C(=O)NCCN1CCOCC1 the results were Six1-Eya2 blk -6.1 and CtBP-E1A blk -0.4.
For COc1cc(OC)c(NC(=O)C2CC(=O)N(c3ccc4c(c3)OCCO4)C2)cc1Cl (stereo not drawn) the results were Six1-Eya2 blk -17.3, HP1b binding inh -8.1%, BAZ2B inh 3.8%, JMJD2A Tudor inh -23.6%, G9a block 44.7µM* and CtBP-E1A blk -7.0.
For CNC(=O)C1C(=S)NC(N)=C(C#N)C1c1ccccc1 (stereo not drawn) the results were Six1-Eya2 blk -11.3, HP1b binding inh -19.2%, BAZ2B inh -10.6%, JMJD2A Tudor inh 25.1µM*, G9a block 12.6µM* and CtBP-E1A blk -4.2.
